Data from PubChem BioAssay AID1159580 (chemical genetic matrix, 2015).
Several values for one entry are separate records, joined by “and”; a condition that tells them apart may be missing. Identical values can stand only once. In all, about 5,500 compounds went through this assay and about 2,000 (36%) were called active. Another 18% or so got no clear call; they are omitted. No stated cut-off is given here; in the data, active means normalized growth mostly below about 0.91 (no sharp cut-off); inconclusive means no clear call, values can overlap the other calls; inactive means mostly above about 0.92. Some of the results follow.

Experiment: chemical genetic growth profiling, strain panel (AID 1159580);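 further: tested at 20 µM; growth read once vehicle control cultures reached saturation at 30 °C; 1 = growth at the plate median or of vehicle wells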
Conditions: S. cerevisiae deletion strains, growth OD

CCCCOc1ccc(OCCCN2CCOCC2)cc1
normalized growth (locus YAL013W, strain DEP1, stronger effect = lower value): 0.994 (inactive) | normalized growth (locus YAL021C, strain ccr4, stronger effect = lower value): 0.829 (active) | normalized growth (locus YAL026C, strain drs2, stronger effect = lower value): 0.0964 (active) | normalized growth (locus YAL030W, strain snc1, stronger effect = lower value): 0.988 (inactive) | normalized growth (locus YBL061C, strain skt5, stronger effect = lower value): 0.955 (inactive) | normalized growth (locus YBR009C, strain hhf1, stronger effect = lower value): 0.96 (inactive) | normalized growth (locus YBR021W, strain FUR4, stronger effect = lower value): 1.16 [resistant] (active) | normalized growth (locus YBR023C, strain chs3, stronger effect = lower value): 0.946 (inactive) | normalized growth (locus YBR171W, strain sec66, stronger effect = lower value): 0.942 (inactive) | normalized growth (locus YBR229C, strain ROT2, stronger effect = lower value): 1 (inactive) | normalized growth (locus YBR231C, strain swc5, stronger effect = lower value): 0.935 (inactive) | normalized growth (locus YBR279W, strain paf1, stronger effect = lower value): 0.918 (active) | normalized growth (locus YCL011C, strain gbp2, stronger effect = lower value): 0.966 (inactive) | normalized growth (locus YCL016C, strain dcc1, stronger effect = lower value): 0.928 (inactive) | normalized growth (locus YCL029C, strain bik1, stronger effect = lower value): 0.938 (inactive) | normalized growth (locus YCL069W, strain vba3, stronger effect = lower value): 0.995 (inactive) | normalized growth (locus YCR088W, strain abp1, stronger effect = lower value): 0.997 (inactive) | normalized growth (locus YDL005C, strain med2, stronger effect = lower value): 1 (inactive) | normalized growth (locus YDL035C, strain GPR1, stronger effect = lower value): 0.855 (active) | normalized growth (locus YDL040C, strain nat1, stronger effect = lower value): 0.987 (inactive) | normalized growth (locus YDL074C, strain BRE1, stronger effect = lower value): 0.841 (inactive) | normalized growth (locus YDL101C, strain DUN1, stronger effect = lower value): 0.963 (inactive) | normalized growth (locus YDL134C, strain PPH21, stronger effect = lower value): 0.823 (active) | normalized growth (locus YDL185W, strain tfp1, stronger effect = lower value): 0.979 (inactive) | normalized growth (locus YDL192W, strain arf1, stronger effect = lower value): 0.893 (active) | normalized growth (locus YDR001C, strain nth1, stronger effect = lower value): 0.983 (inactive) | normalized growth (locus YDR069C, strain doa4, stronger effect = lower value): 0.883 (active) | normalized growth (locus YDR101C, strain arx1, stronger effect = lower value): 0.916 (active) | normalized growth (locus YDR137W, strain rgp1, stronger effect = lower value): 0.913 (inactive) | normalized growth (locus YDR150W, strain NUM1, stronger effect = lower value): 0.984 (inactive) | normalized growth (locus YDR159W, strain sac3, stronger effect = lower value): 0.943 (inactive) | normalized growth (locus YDR162C, strain NBP2, stronger effect = lower value): 0.952 (inactive) | normalized growth (locus YDR195W, strain ref2): 1.21 [resistant] (active) | normalized growth (locus YDR297W, strain sur2, stronger effect = lower value): 0.968 (inactive) | normalized growth (locus YDR318W, strain mcm21, stronger effect = lower value): 0.884 (active) | normalized growth (locus YDR334W, strain swr1, stronger effect = lower value): 0.947 (inactive) | normalized growth (locus YDR335W, strain msn5, stronger effect = lower value): 0.904 (active) | normalized growth (locus YDR388W, stronger effect = lower value): 0.9 (active) | normalized growth (locus YDR392W, strain spt3, stronger effect = lower value): 0.868 (inactive) | normalized growth (locus YDR502C, strain sam2, stronger effect = lower value): 0.872 (active) | normalized growth (locus YEL003W, strain gim4, stronger effect = lower value): 0.918 (inactive) | normalized growth (locus YEL037C, strain rad23, stronger effect = lower value): 0.98 (inactive) | normalized growth (locus YEL061C, strain CIN8 (second series), stronger effect = lower value): 0.973 (inactive) | normalized growth (locus YEL061C, strain CIN8, stronger effect = lower value): 0.931 (inactive) | normalized growth (locus YER015W, strain faa2, stronger effect = lower value): 0.925 (active) | normalized growth (locus YER016W, strain bim1, stronger effect = lower value): 0.983 (inactive) | normalized growth (locus YER110C, stronger effect = lower value): 0.922 (inactive) | normalized growth (locus YER111C, strain swi4, stronger effect = lower value): 0.962 (inactive) | normalized growth (locus YER155C, strain BEM2 (second series), stronger effect = lower value): 0.407 (active) | normalized growth (locus YER155C, strain BEM2, stronger effect = lower value): 1.04 (inactive) | normalized growth (locus YER167W, strain BCK2, stronger effect = lower value): 0.838 (active) | normalized growth (locus YFR010W, strain ubp6, stronger effect = lower value): 0.884 (active) | normalized growth (locus YGL078C, strain dbp3, stronger effect = lower value): 0.966 (inactive) | normalized growth (locus YGL086W, strain mad1, stronger effect = lower value): 0.906 (active) | normalized growth (locus YGL167C, strain pmr1, stronger effect = lower value): 0.966 (inactive) | normalized growth (locus YGL173C, strain kem1, stronger effect = lower value): 0.929 (inactive) | normalized growth (locus YGL227W, strain vid30, stronger effect = lower value): 0.966 (inactive) | normalized growth (locus YGL240W, strain doc1, stronger effect = lower value): 0.965 (inactive) | normalized growth (locus YGL248W, strain PDE1, stronger effect = lower value): 0.863 (active) | normalized growth (locus YGL253W, strain hxk2, stronger effect = lower value): 0.94 (inactive) | normalized growth (locus YGR078C, strain PAC10, stronger effect = lower value): 0.828 (active) | normalized growth (locus YGR135W, strain pre9, stronger effect = lower value): 0.784 (active) | normalized growth (locus YGR229C, strain SMI1, stronger effect = lower value): 0.598 (active) | normalized growth (locus YGR252W, strain gcn5, stronger effect = lower value): 0.588 (active) | normalized growth (locus YHR013C, strain ard1, stronger effect = lower value): 0.799 (active) | normalized growth (locus YHR027C, strain rpn1, stronger effect = lower value): 0.953 (inactive) | normalized growth (locus YHR030C, strain SLT2, stronger effect = lower value): 0.911 (active) and 0.965 (inactive) | normalized growth (locus YHR079C, strain IRE1 (second series), stronger effect = lower value): 0.93 (inactive) | normalized growth (locus YHR079C, strain IRE1, stronger effect = lower value): 0.979 (inactive) | normalized growth (locus YHR094C, strain hxt1, stronger effect = lower value): 0.997 (inactive) | normalized growth (locus YHR129C, strain ARP1, stronger effect = lower value): 0.99 (inactive) | normalized growth (locus YHR142W, strain chs7, stronger effect = lower value): 0.817 (active) | normalized growth (locus YHR200W, strain rpn10, stronger effect = lower value): 0.961 (inactive) | normalized growth (locus YIL066C, strain RNR3, stronger effect = lower value): 0.719 (active) | normalized growth (locus YIL073C, strain SPO22, stronger effect = lower value): 0.804 (inactive) | normalized growth (locus YIL125W, strain kgd1, stronger effect = lower value): 1 (inactive) | normalized growth (locus YIR030C, strain dcg1, stronger effect = lower value): 0.976 (inactive) | normalized growth (locus YJL092W, strain hpr5, stronger effect = lower value): 0.992 (inactive) | normalized growth (locus YJL095W, strain BCK1 (second series), stronger effect = lower value): 0.962 (inactive) | normalized growth (locus YJL095W, strain BCK1, stronger effect = lower value): 0.653 (active) and 0.972 (inactive) | normalized growth (locus YJL115W, strain asf1, stronger effect = lower value): 0.954 (inactive) | normalized growth (locus YJL129C, strain trk1, stronger effect = lower value): 0.805 (active) | normalized growth (locus YJL134W, strain LCB3, stronger effect = lower value): 0.999 (inactive) | normalized growth (locus YJL154C, strain vps35, stronger effect = lower value): 0.995 (inactive) | normalized growth (locus YJL164C, strain tpk1, stronger effect = lower value): 0.918 (inactive) | normalized growth (locus YJL166W, strain qcr8, stronger effect = lower value): 0.89 (active) | normalized growth (locus YJL168C, strain set2, stronger effect = lower value): 0.976 (inactive) | normalized growth (locus YJL187C, strain SWE1 (second series), stronger effect = lower value): 0.855 (active) | normalized growth (locus YJL187C, strain SWE1, stronger effect = lower value): 0.957 (inactive) | normalized growth (locus YJR043C, strain POL32, stronger effect = lower value): 0.934 (inactive) | normalized growth (locus YJR066W, strain TOR1, stronger effect = lower value): 0.884 (inactive)
